Measured values as given in PubChem BioAssay (NCI).
Compounds without any hit were thinned out: in the full panel of roughly 83,000, 20% have a hit.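 48-hour exposure, single concentration, 96-well plates; percent growth endpoint where 0 means no net growth. Active: below 10.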 Unmarked numbers belong to inactive results. Calls of active or inactive are those of the source.

Tests used:
Experiment in all cases: NCI-60 one-dose screen, 48 h (100 = growth as untreated, 0 = no growth, -100 = all killed)
Conditions in all cases: 10 µM unless noted
[1] = test system: DU-145 prostate
[2] = test system: MALME-3M melanoma
[3] = test system: MDA-MB-231 breast
[4] = test system: RXF 393 renal
[5] = test system: SF-268 CNS
[6] = test system: SF-295 CNS
[7] = test system: SF-539 CNS
[8] = test system: UACC-257 melanoma
[9] = test system: M14 melanoma
[10] = test system: HCT-15 colon
[11] = test system: HT29 colon
[12] = test system: SNB-75 CNS
[13] = test system: SNB-19 CNS
[14] = test system: U251 CNS
[15] = test system: PC-3 prostate
[16] = test system: SK-MEL-5 melanoma
[17] = test system: UACC-62 melanoma
[18] = test system: LOX IMVI melanoma
[19] = test system: SK-MEL-28 melanoma

Structure (SMILES) | growth [1] | growth [2] | growth [3] | growth [4] | growth [5] | growth [6] | growth [7] | growth [8] | growth [9] | growth [10] | growth [11] | growth [12] | growth [13] | growth [14] | growth [15] | growth [16] | growth [17] | growth [18] | growth [19]
Cc1nc2ccc(Cl)cn2c1-c1nnc(SCc2ccc([N+](=O)[O-])cc2)o1 | 67.9% | 31.6% | 41.4% | -5.38% (active) | 46.1% | 74.6% | 20.8% | 61.3% | 70.3% | 60.3% | 83.9% | 39.8% | 39.8% | 57.7% | 74% | 43.8% | 46.3% | 69.3% | 40.2%
CC(=O)OC[C@]12CC[C@@H](C(=O)CBr)[C@@H]1[C@H]1CC[C@@H]3[C@@]4(C)CC[C@H](OC(C)=O)C(C)(C)[C@@H]4CC[C@@]3(C)[C@]1(C)CC2 | 100% | 89.2% | 110% | 99.7% | 89.9% | 106% | 91.7% | 108% | 87.2% | 97.1% | 91.8% | 84.4% | 114% | 96.7% | 75.8% | 75.1% | 84.9% | -69.6% (active) | 99.8%
O=C1Nc2ccccc2/C1=C\c1c(-c2ccccc2)nc2ccccn12 | 63.5% | 43.6% | 59.2% | 26.8% | 51.2% | 24% | 49.6% | 87.6% | 3.79% (active) | 29.3% | 21.8% | 38.5% | 55.8% | 62.9% | 49.9% | 17.3% | 33.4% | 37.1% | 58.6%
NS(=O)(=O)c1ccc(CCn2c(SCC(=O)c3ccc(Cl)cc3)nc3ccccc3c2=O)cc1 | 102% | 96.4% | 95.5% | 111% | 100% | 103% | 94.2% | 111% | 104% | 98.2% | 102% | 90.2% | 102% | 109% | 98.2% | 104% | 98.9% | 96.8% | 113%
Cc1nnc2c(Cc3ccccc3)nc3ccccc3n12 | 97.7% | 109% | 96.1% | 95.4% | 89.9% | 99.7% | 95.8% | 104% | 99% | 106% | 105% | 78.1% | 103% | 101% | 104% | 97.6% | 100% | 92.4% | 103%
Clc1ccc(-c2ccc(CNCC3CCNCC3)o2)c(-c2ccccc2)c1 | -94.2% (active) | -85.4% (active) | -86.5% (active) | -88.2% (active) | -82% (active) | -86.1% (active) | -90.3% (active) | -75.3% (active) | -83.3% (active) | -76.3% (active) | -78.6% (active) | -90.8% (active) | -68.1% (active) | -88.8% (active) | -81.8% (active) | -99.1% (active) | -90.8% (active) | -86.7% (active) | -90% (active)
O=C(NNc1nc2c(F)cccc2n2cccc12)c1cnccn1 | 26.2% | 18.3% | 31.7% | 37.5% | 30.6% | 8.17% (active) | -0.386% (active) | 16.2% | 3.21% (active) | 26.3% | 24.3% | 74.3% | 23.9% | 18.7% | 36.2% | 5.96% (active) | 16.5% | -32.6% (active) | 8.95% (active)
CCCN1[C@@H]2CC[C@H]1/C(=C\c1ccc(OC)c(OC)c1)C(=O)/C2=C/c1ccc(OC)c(OC)c1 | 59.7% | 83.9% | 56.3% | 58.3% | 59.2% | 30.9% | 59.4% | 42.1% | 43.1% | 41.6% | 30% | 61.1% | 56.7% | 40.7% | 44.3% | 18.1% | 32% | 32.5% | 73.2%
C[C@H](c1nc2ccc(N)cc2[nH]1)[C@H]1CC[C@H]2[C@@H]3CCC4=CC(=O)CC[C@]4(C)[C@H]3CC[C@]12C | 88.8% | 101% | 91.5% | 44.6% | 82.2% | 57.1% | 53.8% | 96.4% | 89.5% | 67.8% | 51.8% | 39.6% | 90.9% | 70.7% | 82.9% | 81.3% | 85% | 84.2% | 89.4%
NC(=S)N1N=C(c2ccccc2)CC1c1cn(-c2ccccc2)nc1-c1ccc(OCc2ccccc2)cc1 (stereo not given) | 104% | 101% | 99.2% | 110% | 101% | 105% | 102% | 92.9% | 101% | 106% | 95.9% | 95.1% | 97.3% | 97% | 89.2% | 99.4% | 86.3% | 99.3% | 112%
COc1ccc(Cc2cnc(NC(=O)c3ccc4c(c3)OCCO4)s2)cc1 | 14.9% | 55.4% | 37.1% | 19.5% | 34.8% | 10.5% | -1.94% (active) | 46.4% | 15.6% | 7.26% (active) | 2.59% (active) | 17.9% | 37.7% | 12.3% | 23.4% | -39.3% (active) | 48.1% | 29.3% | 68.6%
OCc1cnccc1NCCCCOc1ccc(Oc2ccccc2)cc1 | 80.2% | 58% | 62.6% | 66.1% | 80.9% | 51.5% | 67.3% | 54.5% | 53.6% | 49.8% | 24.6% | 71.6% | 74.6% | 52.3% | 56% | 15.7% | 61.5% | 45.9% | 70.2%
COc1cc(/C=C/C(=O)c2nc3cc(F)ccc3nc2C)cc(OC)c1OC | 22.9% | 65.3% | 85% | 54.5% | 89.2% | 347% | 97.5% | 74.1% | 73.1% | 48.1% | 68.5% | 89.9% | 77.9% | 36.7% | 68.1% | 81% | 62.2% | 20.8% | 61.3%
COc1cc(C(=O)Nc2cc3c(cc2Oc2cc(C)cc(C)c2)C(=O)N(C)[C@@H](CC(=O)N(C)O)C(=O)N3)c(Br)c(OC)c1OC | -31.7% (active) | -55.3% (active) | -34.3% (active) | -56.7% (active) | -27.1% (active) | -34.6% (active) | -46.7% (active) | -12.4% (active) | -88.2% (active) | -16.2% (active) | -14.5% (active) | -48.1% (active) | -21.9% (active) | -0.595% (active) | -14.5% (active) | -71.7% (active) | -69% (active) | -41.5% (active) | -49.1% (active)
COc1ccc(-c2nc(S(=O)(=O)c3ccccc3)c(S(=O)CC(=O)N3CCC(C)CC3)o2)cc1 (stereo not given) | 42.5% | -16.6% (active) | 24.7% | 17.2% | 62.5% | 92.9% | 40.4% | 65.9% | 35.1% | -48.5% (active) | 11% | 72% | 57.6% | 66.2% | 40.9% | 72.8% | 17.9% | -4.12% (active) | 19.2%
